# Experimental data: PubChem BioAssay AID1159580 (chemical genetic matrix, 2015)
# The campaign covered roughly 5,500 compounds. About 2,000 (36%) were called active. Inconclusive results (about 18%) are left out. Some of the results follow. A number with no mark means an inactive call. Rule as the data show it: active = normalized growth mostly below about 0.91 (no sharp cut-off); inconclusive = no clear call, values can overlap the other calls; inactive = mostly above about 0.92.
# Assay: chemical genetic growth profiling, strain panel (AID 1159580);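 also: tested at 20 µM; growth read once vehicle control cultures reached saturation at 30 °C; 1 = growth at the plate median or of vehicle wells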
# Conditions: growth OD
smiles,measurement,setting,value
COc1cc2ccc(=O)oc2c2ccoc12,normalized growth,"S. cerevisiae deletion strains, locus YJR066W, strain TOR1, stronger effect = lower value",0.965
same,normalized growth,"S. cerevisiae deletion strains, locus YKL009W, strain mrt4, stronger effect = lower value",0.902
same,normalized growth,"S. cerevisiae deletion strains, locus YKL068W, stronger effect = lower value",0.999
same,normalized growth,"S. cerevisiae deletion strains, locus YKL085W, strain MDH1 (second series), stronger effect = lower value",0.999
same,normalized growth,"S. cerevisiae deletion strains, locus YKL085W, strain MDH1, stronger effect = lower value",0.999
same,normalized growth,"S. cerevisiae deletion strains, locus YKL160W, strain elf1, stronger effect = lower value",0.894 (active)
same,normalized growth,"S. cerevisiae deletion strains, locus YKR001C, strain vps1, stronger effect = lower value",0.901
same,normalized growth,"S. cerevisiae deletion strains, locus YKR026C, strain gcn3, stronger effect = lower value",0.999
same,normalized growth,"S. cerevisiae deletion strains, locus YKR091W, strain srl3, stronger effect = lower value",0.998
same,normalized growth,"S. cerevisiae deletion strains, locus YLL001W, strain dnm1, stronger effect = lower value",0.87 (active)
same,normalized growth,"S. cerevisiae deletion strains, locus YLL026W, stronger effect = lower value",0.982
same,normalized growth,"S. cerevisiae deletion strains, locus YLL041C, strain sdh2, stronger effect = lower value",0.991
same,normalized growth,"S. cerevisiae deletion strains, locus YLR027C, strain aat2, stronger effect = lower value",0.911 (active)
same,normalized growth,"S. cerevisiae deletion strains, locus YLR039C, strain RIC1, stronger effect = lower value",1.09
same,normalized growth,"S. cerevisiae deletion strains, locus YLR058C, strain SHM2, stronger effect = lower value",0.987
same,normalized growth,"S. cerevisiae deletion strains, locus YLR102C, strain apc9, stronger effect = lower value",1.01
same,normalized growth,"S. cerevisiae deletion strains, locus YLR113W, strain HOG1, stronger effect = lower value",1.09
same,normalized growth,"S. cerevisiae deletion strains, locus YLR221C, strain rsa3, stronger effect = lower value",0.873 (active)
same,normalized growth,"S. cerevisiae deletion strains, locus YLR258W, strain gsy2, stronger effect = lower value",0.87 (active)
same,normalized growth,"S. cerevisiae deletion strains, locus YLR262C, strain YPT6 (second series), stronger effect = lower value",0.948
same,normalized growth,"S. cerevisiae deletion strains, locus YLR262C, strain YPT6, stronger effect = lower value",1.06
same,normalized growth,"S. cerevisiae deletion strains, locus YLR268W, strain sec22, stronger effect = lower value",0.97
same,normalized growth,"S. cerevisiae deletion strains, locus YLR320W, strain mms22, stronger effect = lower value",0.752 (active)
same,normalized growth,"S. cerevisiae deletion strains, locus YLR342W, strain FKS1, stronger effect = lower value",1.01
same,normalized growth,"S. cerevisiae deletion strains, locus YLR357W, strain rsc2, stronger effect = lower value",1.16 [resistant] (active)
same,normalized growth,"S. cerevisiae deletion strains, locus YLR370C, strain arc18, stronger effect = lower value",0.982
same,normalized growth,"S. cerevisiae deletion strains, locus YLR371W, strain rom2, stronger effect = lower value",0.947
same,normalized growth,"S. cerevisiae deletion strains, locus YLR384C, strain iki3, stronger effect = lower value",0.986
same,normalized growth,"S. cerevisiae deletion strains, locus YLR418C, strain cdc73, stronger effect = lower value",0.918
same,normalized growth,"S. cerevisiae deletion strains, locus YML016C, strain PPZ1, stronger effect = lower value",0.991
same,normalized growth,"S. cerevisiae deletion strains, locus YML032C, strain rad52, stronger effect = lower value",0.737 (active)
same,normalized growth,"S. cerevisiae deletion strains, locus YML120C, strain ndi1, stronger effect = lower value",0.844 (active)
same,normalized growth,"S. cerevisiae deletion strains, locus YML124C, strain tub3, stronger effect = lower value",1
same,normalized growth,"S. cerevisiae deletion strains, locus YMR058W, strain fet3, stronger effect = lower value",0.941
same,normalized growth,"S. cerevisiae deletion strains, locus YMR078C, strain ctf18, stronger effect = lower value",0.977
same,normalized growth,"S. cerevisiae deletion strains, locus YMR125W, strain sto1, stronger effect = lower value",1.02
same,normalized growth,"S. cerevisiae deletion strains, locus YMR129W, stronger effect = lower value",0.971
same,normalized growth,"S. cerevisiae deletion strains, locus YMR205C, strain PFK2, stronger effect = lower value",0.993
same,normalized growth,"S. cerevisiae deletion strains, locus YMR223W, strain ubp8, stronger effect = lower value",0.937
same,normalized growth,"S. cerevisiae deletion strains, locus YMR231W, strain pep5, stronger effect = lower value",0.98
same,normalized growth,"S. cerevisiae deletion strains, locus YMR263W, strain SAP30, stronger effect = lower value",0.976
same,normalized growth,"S. cerevisiae deletion strains, locus YMR307W, strain GAS1, stronger effect = lower value",1.09
same,normalized growth,"S. cerevisiae deletion strains, locus YNL067W, strain RPL9B, stronger effect = lower value",0.977
same,normalized growth,"S. cerevisiae deletion strains, locus YNL071W, strain lat1, stronger effect = lower value",0.913 (active)
same,normalized growth,"S. cerevisiae deletion strains, locus YNL128W, strain TEP1, stronger effect = lower value",0.871
same,normalized growth,"S. cerevisiae deletion strains, locus YNL183C, strain NPR1, stronger effect = lower value",0.977
same,normalized growth,"S. cerevisiae deletion strains, locus YNL209W, strain ssb2, stronger effect = lower value",0.919 (active)
same,normalized growth,"S. cerevisiae deletion strains, locus YNL233W, strain BNI4, stronger effect = lower value",0.982
same,normalized growth,"S. cerevisiae deletion strains, locus YNL248C, strain rpa49, stronger effect = lower value",0.458 (active)
same,normalized growth,"S. cerevisiae deletion strains, locus YNL250W, strain rad50, stronger effect = lower value",0.856 (active)
same,normalized growth,"S. cerevisiae deletion strains, locus YNL271C, strain bni1, stronger effect = lower value",0.956
same,normalized growth,"S. cerevisiae deletion strains, locus YNL298W, strain CLA4, stronger effect = lower value",0.954
same,normalized growth,"S. cerevisiae deletion strains, locus YNL307C, strain MCK1, stronger effect = lower value",1.01
same,normalized growth,"S. cerevisiae deletion strains, locus YNL322C, strain KRE1 (second series), stronger effect = lower value",0.793 (active)
same,normalized growth,"S. cerevisiae deletion strains, locus YNR049C, strain mso1, stronger effect = lower value",1.02
same,normalized growth,"S. cerevisiae deletion strains, locus YNR052C, strain pop2, stronger effect = lower value",0.925
same,normalized growth,"S. cerevisiae deletion strains, locus YOL012C, strain htz1",0.781
same,normalized growth,"S. cerevisiae deletion strains, locus YOL147C, strain pex11, stronger effect = lower value",0.981
same,normalized growth,"S. cerevisiae deletion strains, locus YOR001W, strain rrp6, stronger effect = lower value",0.732 (active)
same,normalized growth,"S. cerevisiae deletion strains, locus YOR061W, strain CKA2, stronger effect = lower value",1
same,normalized growth,"S. cerevisiae deletion strains, locus YOR069W, strain VPS5, stronger effect = lower value",0.988
same,normalized growth,"S. cerevisiae deletion strains, locus YOR070C, strain gyp1, stronger effect = lower value",0.966
same,normalized growth,"S. cerevisiae deletion strains, locus YOR080W, strain dia2, stronger effect = lower value",0.891 (active)
same,normalized growth,"S. cerevisiae deletion strains, locus YOR083W, strain WHI5, stronger effect = lower value",0.801 (active)
same,normalized growth,"S. cerevisiae deletion strains, locus YOR106W, strain vam3, stronger effect = lower value",0.755 (active)
same,normalized growth,"S. cerevisiae deletion strains, locus YOR136W, strain idh2, stronger effect = lower value",0.971
same,normalized growth,"S. cerevisiae deletion strains, locus YOR144C, strain elg1, stronger effect = lower value",0.986
same,normalized growth,"S. cerevisiae deletion strains, locus YOR184W, strain ser1, stronger effect = lower value",0.994
same,normalized growth,"S. cerevisiae deletion strains, locus YOR231W, strain MKK1, stronger effect = lower value",0.991
same,normalized growth,"S. cerevisiae deletion strains, locus YOR265W, strain rbl2, stronger effect = lower value",0.952
same,normalized growth,"S. cerevisiae deletion strains, locus YOR270C, strain vph1, stronger effect = lower value",0.814
same,normalized growth,"S. cerevisiae deletion strains, locus YOR290C, strain snf2, stronger effect = lower value",0.821 (active)
same,normalized growth,"S. cerevisiae deletion strains, locus YOR316C, strain cot1, stronger effect = lower value",0.981
same,normalized growth,"S. cerevisiae deletion strains, locus YPL051W, strain arl3, stronger effect = lower value",0.863 (active)
same,normalized growth,"S. cerevisiae deletion strains, locus YPL078C, strain atp4, stronger effect = lower value",0.858 (active)
same,normalized growth,"S. cerevisiae deletion strains, locus YPL106C, strain sse1, stronger effect = lower value",0.748 (active)
same,normalized growth,"S. cerevisiae deletion strains, locus YPL240C, strain hsp82, stronger effect = lower value",0.965
same,normalized growth,"S. cerevisiae deletion strains, locus YPL241C, strain CIN2, stronger effect = lower value",0.997
same,normalized growth,"S. cerevisiae deletion strains, locus YPL256C, strain CLN2, stronger effect = lower value",1.06
same,normalized growth,"S. cerevisiae deletion strains, locus YPR119W, strain clb2, stronger effect = lower value",0.99
same,normalized growth,"S. cerevisiae deletion strains, locus YPR141C, strain kar3, stronger effect = lower value",1
same,normalized growth,"S. cerevisiae deletion strains, locus YPR163C, strain tif3, stronger effect = lower value",0.884 (active)
same,normalized growth,"S. cerevisiae deletion strains, locus YPR167C, strain met16, stronger effect = lower value",0.97
same,normalized growth,"S. cerevisiae deletion strains, strain wtn01, stronger effect = lower value",0.969
same,normalized growth,"S. cerevisiae strains, strain wild type, stronger effect = lower value",1.02
